Measurements published in the supplement of paper PMC6555819.

Assays:
Test in all cases: PBM binding z-score (relative to random genomic background probes); higher = stronger binding; sequences stand for … in GC…GCGATTGACAGCGTAGAATGAAGG
[1] = test system: PPARg:RXRa DBDmut IVT, anti-RXR (DBD mutation: RXRa K156A/R161A, NR concentration 270 nM, RXRa partner concentration 90 nM)
Summary of the method: (§1)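 On custom Agilent 4×180K arrays, double-stranded probes with 34-nt variable regions carried direct-repeat seeds, single-nucleotide variants, half-site ablations or random human genomic background. Ligand-free nuclear receptor dimers were applied for 1 h, and binding was read with antibodies against each partner (one per run). Binding z-scores come from regression-normalized fluorescence, with the random background probes as reference.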

[2] = test system: PPARg:RXRa IVT, anti-PPARg (NR concentration 270 nM, RXRa partner concentration 90 nM)
Summary of the method: as §1

[3] = test system: PPARg DBDmut:RXRa IVT, anti-PPARg (DBD mutation: PPARg1 K132A/R137A, NR concentration 270 nM, RXRa partner concentration 90 nM)
Summary of the method: as §1

[4] = test system: PPARg DBDmut IVT, anti-PPARg (DBD mutation: PPARg1 K132A/R137A, NR concentration 270 nM)
Summary of the method: as §1

[5] = test system: PPARg homodimer (NR concentration 180 nM)
Summary of the method: as §1

[6] = test system: PXR:RXRa (NR concentration 270 nM, RXRa partner concentration 90 nM)
Summary of the method: as §1

[7] = test system: PXR homodimer (NR concentration 270 nM)
Summary of the method: as §1

[8] = test system: RARa:RXR (NR concentration 270 nM, RXRa partner concentration 90 nM)
Summary of the method: as §1

[9] = test system: RARa homodimer (NR concentration 270 nM)
Summary of the method: as §1

[10] = test system: RARb:RXRa (NR concentration 270 nM, RXRa partner concentration 90 nM)
Summary of the method: as §1

[11] = test system: RARb homodimer (NR concentration 270 nM)
Summary of the method: as §1

[12] = test system: RARg:RXRa (NR concentration 270 nM, RXRa partner concentration 90 nM)
Summary of the method: as §1

[13] = test system: RARg homodimer (NR concentration 270 nM)
Summary of the method: as §1

[14] = test system: RXRa DBDmut IVT, anti-RXR (DBD mutation: RXRa K156A/R161A, NR concentration 90 nM)
Summary of the method: as §1

[15] = test system: RXRa homodimer (NR concentration 180 nM)
Summary of the method: as §1

[16] = test system: THRa:RXRa (NR concentration 90 nM, RXRa partner concentration 90 nM)
Summary of the method: as §1

[17] = test system: THRa homodimer (NR concentration 90 nM)
Summary of the method: as §1

[18] = test system: VDR homodimer (NR concentration 270 nM)
Summary of the method: as §1

Row | Sequence | PBM binding z-score [1] | PBM binding z-score [2] | PBM binding z-score [3] | PBM binding z-score [4] | PBM binding z-score [5] | PBM binding z-score [6] | PBM binding z-score [7] | PBM binding z-score [8] | PBM binding z-score [9] | PBM binding z-score [10] | PBM binding z-score [11] | PBM binding z-score [12] | PBM binding z-score [13] | PBM binding z-score [14] | PBM binding z-score [15] | PBM binding z-score [16] | PBM binding z-score [17] | PBM binding z-score [18]
1 | AGAATGAGGTTATTAAGATCAGAGAATTGCGGTC | 3.17 | 2.63 | 0.323 | 0.23 | 0.951 | 1 | 0.488 | 1.2 | 0.79 | 1.16 | 0.575 | 1.21 | 0.933 | 1.88 | 1.7 | 2.06 | 0.584 | 1.11
2 | CAAACTAGGTCACAGAGGTCAAGGTCCGTGCGTA | 8.45 | 9.01 | 2.38 | 2.54 | 4.67 | 6.54 | 10 | 7.58 | 2.96 | 5.46 | 5.39 | 7.22 | 7.73 | 2.61 | 7.09 | 5.05 | 3.46 | 4.66
3 | CCTACTGGGCCATTTAGAGGTCATTGATCATATG | 3.95 | 4.32 | 0.156 | 0.0335 | 2.07 | 4.7 | 2.25 | 4.46 | 0.647 | 2.89 | 3.87 | 4.06 | 2.72 | 1.45 | 3.21 | 3.31 | 1.7 | 3.36
4 | TCTCGGAGGACACGAAGGTCACAGCTTTCCAGAG | 1.84 | 2.4 | 0.166 | -0.192 | 2.75 | 3.96 | 2.33 | 3.8 | 0.474 | 3.97 | 4.54 | 4.52 | 4.93 | 1.47 | 3.74 | 3.86 | 1.77 | 2.9
5 | AGTCAAAGTTCATCTATGTAACGTAAGATATGCT | 0.144 | 2.33 | 0.955 | 1.14 | 3.7 | 5.09 | 5.26 | 3.82 | 1.52 | 4.89 | 3.77 | 5.2 | 6.01 | 4.69 | 4.74 | 1.92 | -0.492 | 4.62
6 | TAGCCTAGGTCAGGCGGGCCAGTATAGTGTCGGC | 0.604 | 1.7 | -0.617 | -0.515 | -0.227 | 0.158 | -0.632 | 0.923 | -0.619 | 3.16 | 2.21 | 2.75 | 3.45 | -1.1 | 1.3 | 1.86 | -0.0587 | -0.674
7 | TAGCCTAGGTGAGATCGGGCCAGTATACGCTATA | 0.128 | 1.07 | -0.934 | -1.25 | -0.915 | -0.281 | -0.98 | 0.347 | -1.23 | -0.0511 | -0.246 | -0.235 | 0.0324 | -1.2 | -0.204 | 1.52 | -0.733 | -0.357
8 | ACAATGAGGTTATACGTAGATCAGGGAAGAAAGT | 2.72 | 1.93 | 1.33 | 1.68 | 0.816 | 1.19 | 0.655 | 1.82 | 0.312 | 1.69 | 0.975 | 1.89 | 1.55 | 2.02 | 2.16 | 2.13 | 0.593 | 1.28
9 | AGAATGAGGGTAAGATCAGGGAAACAGAATACAT | 2.28 | 1.71 | 1.14 | 0.818 | 0.587 | 0.216 | 0.539 | 0.611 | 1.07 | 0.741 | 0.584 | 0.474 | 0.611 | 0.212 | 0.321 | 1.54 | 0.43 | 0.304
10 | CCGACTGGGGCATAAGGTTACCCTAAGCCAGCCC | 2.4 | 2.69 | -0.367 | -1.53 | -0.0921 | 0.213 | -0.708 | 1.1 | -0.511 | 1.26 | 1.42 | 1.27 | 0.806 | -0.487 | 1.07 | 1.79 | 1.55 | -0.217
11 | GTTAGCAGGCCATTTGGGTCACTCAATGACGGGC | 2.37 | 2.61 | -0.276 | -0.494 | -0.0267 | 0.566 | 0.185 | 0.925 | -0.249 | 1.52 | 1.8 | 1.15 | 1.5 | 0.133 | 0.847 | 1.79 | 0.575 | 0.779
12 | TCTGCTAGGTCAAAGATGGTCAGCTAATCTGCTA | 4.67 | 3.96 | 0.246 | 0.394 | 0.4 | 1.59 | -0.802 | 2.44 | -0.95 | 3.83 | 3.04 | 3.65 | 4.3 | 1.31 | 2.65 | 3.05 | 0.196 | -0.234
13 | ATCGCTAGGTAAAGATAGTTCAGTGAATGCAAAT | -0.327 | -0.329 | 0.673 | 0.059 | 0.116 | 0.306 | 0.193 | 0.173 | 0.336 | 0.139 | 0.559 | 0.136 | 0.387 | -0.61 | -0.287 | 0.234 | -0.407 | -0.0178
14 | ACTATGAGTTGACTTAGGGCAACCGATACGACGC | 0.0745 | 0.378 | 0.38 | 1.61 | 0.141 | 0.608 | 0.888 | 1.09 | 0.486 | 0.974 | 1.06 | 1.07 | 1.2 | 1.49 | 0.819 | 2.22 | 0.414 | 1.26
15 | CCTAGTTGGTCAAGGGCACACACGCTATAGGTAC | 1.1 | 1.69 | -0.275 | 0.0269 | 1.15 | 0.512 | 0.494 | 0.731 | 1.05 | 1.98 | 1.78 | 1.41 | 1.99 | 0.232 | 0.726 | 1.09 | 0.605 | 1.09
